PubChem BioAssay
Active and inactive are the calls of the source.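 The calls were made as follows, unless noted: active = NADPH fluorescence slope more negative than the mean of all samples by about 3 SD, 99.7% confidence; inactive = the rest.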

What was measured:
[1] = inhibitors of TNFa-induced NFkB p65 translocation, primary screen, imaging, HUVEC, MLSMR starter and 10KST1 sets (AID 438;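 active = inhibition above 20% together with a positive visual image hit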;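 also: compound added about 3h40 before a 20 min TNFalpha stimulation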;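 as to inhibition: signal is the nuclear over cytoplasmic p65 intensity ratio per well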); settings: HUVEC TNFa-induced p65 nuclear translocation; cell count: measured here: nuclei count (cytotoxicity indicator), at 2.08 µM; inhibition: at 2 µM, stronger effect = higher value, 0% TNFa-plus-vehicle, 100% no-TNFa wells
[2] = inhibitors of mutant huntingtin aggregation, primary screen, imaging, exon1htt(103Q)mCFP cells, high-content imaging (AID 483;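 active = visual image review flags a hit and inhibition of aggregation exceeds 20%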;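 also: compound exposure lasted 3 days before fixation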;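 as to nuclei count: percent of the per-plate median nuclei count of sample wells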); settings: exon1htt(103Q)mCFP cell line, aggregate imaging, at 2 µM; inhibition of aggregation: stronger effect = higher value; nuclei count: measured here: cell count, toxicity
[3] = inhibitors of E-selectin induction by TNFa, primary screen, imaging, HUVEC, immunofluorescence, MLSMR starter and 10KST1 sets (AID 487;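 active = visually confirmed hit in the image check and inhibition above 20%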;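 as to inhibition: signal is fraction of cell area covered by stained E-selectin grains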;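 as to nuclei count: 100% = median nuclei count of all wells on the same plate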); settings: HUVEC TNFalpha-induced E-selectin immunofluorescence imaging, at 2 µM; inhibition: stronger effect = higher value; nuclei count: measured here: cell number, toxicity
[4] = biological target: Voltage-gated potassium channel subunit beta-2 (Rattus norvegicus) (UniProt P62483); assay: KvBeta enzyme negative modulators, primary screen, biochemical, NADPH fluorescence (AID 622;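 active = fluorescence slope higher than the sample average by over 3 SD, cut at about -0.22 in these data, passing the limit was not always enough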;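 also: slope of raw intensity against log time taken from 70 to 1610 s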); settings: recombinant KvBeta, 4-cyanobenzaldehyde reduction, at 10 µM, stronger effect = higher value
[5] = biological target: Voltage-gated potassium channel subunit beta-2 (Rattus norvegicus) (UniProt P62483); assay: KvBeta positive modulators, primary screen, biochemical, NADPH fluorescence (AID 623); settings: Recombinant KvBeta, NADPH fluorescence decrease slope, 10 min; at 10 µM; stronger effect = lower value;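 also: fluorescence intensity change per second fitted from 20 to 320 s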
[6] = biological target: Alpha-2C adrenergic receptor (Homo sapiens) (UniProt P18825); assay: modulators of alpha2C/GIRK thallium flux, primary screen, cell-based, HEK293 alpha2C/GIRK1/2 (AID 624;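 active = fluorescence slope after compound addition differing from the mean of all screened samples at 99.7% confidence, in either direction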;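 also: slope of fluorescence ratio to pre-addition baseline per second over 15 to 24 s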); settings: thallium flux BTC fluorescence, at 10 µM, actives lie on both sides
[7] = inhibitors of Sendai virus-induced IRF3 signaling, primary screen, TLR/RLR signaling modifier project, cell-based, Sendai virus stimulus, luciferase, 10K MLSCN set (AID 602276;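 active = inhibition at or above 50% at 10 µM; inactive = inhibition below 50%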;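 also: firefly luciferase from ISG56 promoter only with Renilla not read in this screen; 0% = Sendai virus plus DMSO and 100% = medium plus DMSO without virus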); settings: HEK293 RL24 IRF3 luciferase reporter, at 10 µM, stronger effect = higher value
[8] = inhibitors of poly I:C-induced TLR3 signaling, primary screen, cell-based, poly I:C stimulus, luciferase, 10K MLSCN set (AID 602277;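 active = inhibition of the reporter signal at or above 50%; inactive = inhibition below 50%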); settings: HEK293-TLR3 RL24 IRF3 luciferase reporter, at 10 µM, stronger effect = higher value

Chain of Alpha-2C adrenergic receptor (Homo sapiens) (P18825 whole entry, looked up): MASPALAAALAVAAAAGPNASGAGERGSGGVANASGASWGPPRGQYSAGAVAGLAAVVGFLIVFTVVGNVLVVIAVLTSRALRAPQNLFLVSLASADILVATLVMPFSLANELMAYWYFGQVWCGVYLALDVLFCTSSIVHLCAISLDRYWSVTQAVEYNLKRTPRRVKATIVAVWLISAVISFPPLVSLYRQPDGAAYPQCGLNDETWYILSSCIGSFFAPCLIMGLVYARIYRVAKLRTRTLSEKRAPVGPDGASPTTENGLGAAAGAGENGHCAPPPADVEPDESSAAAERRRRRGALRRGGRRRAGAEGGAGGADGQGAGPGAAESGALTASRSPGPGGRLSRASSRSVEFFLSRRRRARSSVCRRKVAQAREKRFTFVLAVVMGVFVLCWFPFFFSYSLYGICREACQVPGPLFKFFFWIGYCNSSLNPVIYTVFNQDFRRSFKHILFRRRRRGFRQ
Chain of Voltage-gated potassium channel subunit beta-2 (Rattus norvegicus) (P62483 whole entry, looked up): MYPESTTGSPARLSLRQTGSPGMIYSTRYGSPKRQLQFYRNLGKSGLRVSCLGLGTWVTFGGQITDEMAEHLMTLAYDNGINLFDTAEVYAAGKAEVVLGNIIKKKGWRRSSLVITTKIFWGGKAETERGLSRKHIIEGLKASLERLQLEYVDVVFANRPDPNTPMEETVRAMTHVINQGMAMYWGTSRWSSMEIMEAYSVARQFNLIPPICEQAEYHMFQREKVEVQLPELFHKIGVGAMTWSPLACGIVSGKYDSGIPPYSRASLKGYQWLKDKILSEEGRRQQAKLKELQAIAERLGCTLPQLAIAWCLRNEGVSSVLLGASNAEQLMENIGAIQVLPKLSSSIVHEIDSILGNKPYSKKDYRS

| Compound | cell count [1] | inhibition [1] | inhibition of aggregation [2] | nuclei count [2] | inhibition [3] | nuclei count [3] | fluorescence slope [4] | NADPH fluorescence slope [5] | slope [6] | inhibition [7] | inhibition [8] |
| --- | --- | --- | --- | --- | --- | --- | --- | --- | --- | --- | --- |
| CCOc1ccc(NC(=O)CN2CCN(CC(=O)c3ccc(OCC)cc3)CC2)cc1 | 418 | 2.1% (inactive) | -16% (inactive) | 110% | -73% (inactive) | 112% | -0.397 (inactive) | -5.5e-05 (inactive) | 0.00276 (inactive) | 10.7% (inactive) | 24.5% (inactive) |
| O=C(Nc1ccc(F)cc1)NC1CCN(Cc2nnnn2Cc2ccco2)CC1 | 849 | 0% (inactive) | -19.5% (inactive) | 94.3% | -2.9% (inactive) | 113% | -0.501 (inactive) | -4.4e-05 (inactive) | 0.00571 (inactive) | -9.98% (inactive) | 0.354% (inactive) |
| CC1(C(=O)NC2CCCCC2)CCC(=O)N1Cc1cccs1 (centres undefined) | 803 | -0.6% (inactive) | 1.4% (inactive) | 104% | -78.3% (inactive) | 130% | -0.594 (inactive) | -2.7e-05 (inactive) | 0.00547 (inactive) | -11.7% (inactive) | 12.6% (inactive) |
| Cn1c(=O)oc2cc(S(=O)(=O)NC3CCN(Cc4ccccc4)CC3)ccc21 | 621 | -6.3% (inactive) | 59.7% (active) | 70.5% | -37.9% (inactive) | 99.7% | -0.57 (inactive) | 1.4e-06 (inactive) | 0.0068 (inactive) | 10.4% (inactive) | 33.8% (inactive) |
| Cc1cc(NC(c2cccnc2)c2c(C)[nH]c3ccccc23)no1 (centres undefined) | 514 | 2.5% (inactive) | 7.6% (inactive) | 112% | -105% (inactive) | 135% | -0.596 (inactive) | -4.4e-05 (inactive) | 0.00254 (inactive) | 17.8% (inactive) | 28.6% (inactive) |
| CCOc1cc(NC(=O)c2ccccn2)c(OCC)cc1NC(=O)CC(C)C | 609 | -11.5% (inactive) | -0.3% (inactive) | 115% | -76.1% (inactive) | 119% | -0.615 (inactive) | 4.7e-06 (inactive) | 0.00499 (inactive) | -9.2% (inactive) | -24.5% (inactive) |
| Oc1ccc(Nc2nc(-c3ccc(O)cc3)cs2)cc1 | 277 | 15.1% (inactive) | 18.9% (inactive) | 71.8% | -20.5% (inactive) | 124% | -0.429 (inactive) | -4.3e-05 (inactive) | 0.00332 (inactive) | -43% (inactive) | -59.8% (inactive) |
| Cc1ccc(-c2cc(C(F)F)n3ncc(C(=O)N4CCN(c5ccccn5)CC4)c3n2)cc1 | 829 | -1.7% (inactive) | 9.3% (inactive) | 85.3% | -56.7% (inactive) | 120% | -0.514 (inactive) | -3e-05 (inactive) | 0.00598 (inactive) | 17.4% (inactive) | 42.8% (inactive) |
| C=CCSc1nc2c(c(=O)[nH]c(=O)n2C)n1CC | 570 | -3% (inactive) | 6.3% (inactive) | 36.2% | -48% (inactive) | 96.3% | -0.499 (inactive) | -2.4e-05 (inactive) | 0.00669 (inactive) | -5.1% (inactive) | 22.4% (inactive) |
| Cc1cnc(NC(=O)CSc2nc3ccccc3c(=O)[nH]2)s1 | 281 | 8.9% (inactive) | -0.5% (inactive) | 99.4% | 65% (active) | 98.4% | -0.427 (inactive) | 5.1e-05 (inactive) | 0.00477 (inactive) | 2.98% (inactive) | -0.232% (inactive) |
| Cn1nc(-c2ccc(N3CCCCC3)c(NC(=O)c3ccco3)c2)c2ccccc2c1=O | 672 | -15.6% (inactive) | -14.2% (inactive) | 62.8% | 32.2% (inactive) | 84.4% | -0.5 (inactive) | -5.2e-06 (inactive) | 0.00571 (inactive) | 13.4% (inactive) | 75.2% (active) |
| c1cc(C(c2nnnn2C2CCCC2)N2CCOCC2)ccn1 (centres undefined) | 392 | -7.3% (inactive) | 27.3% (inactive) | 78.3% | 38.6% (inactive) | 97.3% | -0.522 (inactive) | 2.4e-05 (inactive) | 0.00524 (inactive) | 18.3% (inactive) | 21.2% (inactive) |
| COc1cccc(C(=O)Nc2ccc(NC(C)=O)cn2)c1 | 759 | -4.3% (inactive) | -0.2% (inactive) | 96.3% | -84.7% (inactive) | 123% | -0.469 (inactive) | -5.3e-05 (inactive) | 0.00617 (inactive) | -36.2% (inactive) | -56% (inactive) |
| CCOC(=O)N1CCC(NC(=O)C2CCCN(C(=O)c3cc4sccc4n3C)C2)CC1 (centres undefined) | 762 | -5.8% (inactive) | -4.7% (inactive) | 127% | -71.5% (inactive) | 123% | -0.556 (inactive) | -4.1e-05 (inactive) | 0.00546 (inactive) | 2.87% (inactive) | 25.3% (inactive) |
